Data on 104 compounds can be found in ChEMBL document CHEMBL3988442, “University of Dundee, Small-Polar-MMV Screening Library” (2021).

Hit rate of the full screen: of about 48,000 compounds, about 13,000 (27%) showed an effect of 50% or more. The list shows a part of the results.

In the test the test system is Wolbachia pipientis. Description: Anti-Wolbachia Cell-Based Screen. Also on record: scale not given: in the data most compounds retested in dose-response had high values. The class given is functional. The settings on record: 5 µM.
For `O=C(O)C(F)(F)F.OCCN1CCC2(CCc3cc(-c4ccoc4)ccc32)CC1`, the “Percent Effect” value amounted to -5.602%. With `Fc1ccc(CC2CCN(Cc3nccs3)CC2)cc1`, the “Percent Effect” value is 16.43%. As to `Cc1cc(S(C)(=O)=O)c(C)c(S(=O)(=O)NCC2CCC2)c1`, the “Percent Effect” value is listed as -2.164%. On to `CN(CCc1ccncc1)C(=O)C1CSCN1C(=O)C1CCCC1` (centres undefined), for which the “Percent Effect” value came to -15.81%. As for `NC(=O)C1CCN(CCc2ccc(NCc3ccoc3)cc2)CC1`, the “Percent Effect” value came to -9.363%.

Consider `O=C(NCC1CC1)c1cc(Cl)c2c(c1)OCCCO2`, for which the “Percent Effect” value is -14.68%. The figure for `CN(C)C(C(=O)Nc1nccs1)c1c(F)cccc1Cl` (centres undefined) is -1.745%; for `CS(=O)(=O)CCCN1CCN(C(C#N)c2ccccc2)CC1` (centres undefined) it is 95.09%; for `COCCNC(=O)Nc1cccc(COCCOC(C)C)c1` it is -33.02%. The figure for `CCN1CCC(NC(=O)Cc2csc(C(C)(C)C)n2)CC1` is 4.843%. Regarding `CC(C)Oc1ccc(C(=O)NCc2ccc3c(c2)CCCN3C)cn1`, the “Percent Effect” value is 82.05%.

Take `O=c1nc(SCc2ccncc2)c2c(n1CCO)CCC2`: the “Percent Effect” value was 3.515%. The figure for `CC(C)Oc1cccc(C(O)CNC(=O)Nc2cccs2)c1` (centres undefined) is -15.38%. For `Cc1ccc(N2CC[C@H]3OCC[C@@]3(C(=O)NC(C)C)C2)nn1.O=C(O)C(F)(F)F`, the “Percent Effect” value is -2.332%. On to `COc1ccc(CCC(=O)N2CCCC(n3cncn3)C2)cc1` (centres undefined), for which the “Percent Effect” value came out at 106.9%. Regarding `Cc1cnccc1N1CCN(c2nccc(CCC(F)(F)F)n2)CC1`, the “Percent Effect” value is 13.49%. Take `CN(C)C(=O)N1CCCn2nc(CNC(=O)CCc3cccs3)cc2C1`: the “Percent Effect” value was 2.264%. As for `O=C(c1ccc(Cl)cc1)N1CCC(N2CCCCC2=O)CC1`, the “Percent Effect” value is listed as 103%. Take `Cc1nc(Cc2ccc(F)cc2)cc(C2COCCN2)n1.Cl` (centres undefined): the “Percent Effect” value is on record as 104.2%. The same measure for `COc1ccc(S(=O)(=O)N2CCOC(Cn3ccnc3)C2)cc1.Cc1ccc(S(=O)(=O)O)cc1` (centres undefined): 106.9%; for `O=C(O)C1(Cc2ccccc2Cl)CCN(c2ncccc2F)CC1`: -2.228%. For `CC(C)C[C@@H]1N[C@H](C(=O)NCC2CC2)Cc2c[nH]c3cccc1c23`, the “Percent Effect” value is 1.644%. Take `OCc1ccc(CN2CCC(n3cc(C4CCCCC4)nn3)CC2)o1`: the “Percent Effect” value is given as 0.3058%. Regarding `CC(O)CN1CCN(C(=O)c2cccn2Cc2ccncc2)CC1` (centres undefined), the “Percent Effect” value is on record as -5.756%. The figure for `COC(=O)c1cccn1C1CCN(Cc2cccnc2)CC1` is 126.9%. For the compound `CN(C)CC1CN(CCOc2cccc(C#N)c2)CCO1` (centres undefined), the “Percent Effect” value is given as 0.1863%. The figure for `CCCc1n[nH]c(C2CN(C(=O)c3ccc(C)[nH]c3=O)CCO2)n1` (centres undefined) is 101.9%; for `CCN(CCC(F)(F)F)C(=O)Nc1cccc(N2CCOCC2)c1` it is -10.51%.

As for `Cc1ccc(NC(=O)CNC(C)CN2CCOCC2)c(F)c1` (centres undefined), the “Percent Effect” value is 11.35%. Consider `COc1ccc(Cl)cc1C(C(=O)O)N(C)Cc1ccon1` (centres undefined), for which the “Percent Effect” value is -2.698%. The figure for `CN(CCNC(=O)c1scnc1Cl)c1ccccc1` is -4.925%.

As for `Cc1noc([C@@]23CCO[C@@H]2CCN(C(=O)c2c(C)noc2C)C3)n1`, the “Percent Effect” value was found to be -5.968%.

As to `CC(C)(C)OC(=O)NC(C)(C)c1noc(CSc2nncs2)n1`, the “Percent Effect” value is given as 7.03%. The same measure for `Cc1n[nH]c(C)c1CC(=O)N1CC[C@@](C)(O)[C@H](Oc2ccccc2)C1`: 132.6%. Consider `Cc1cc(CN2CCC(C(=O)O)(n3ccc(-c4ccco4)n3)CC2)on1`, for which the “Percent Effect” value came out at 185.7%. The same measure for `Cc1oc(-c2ccoc2)nc1CN1CCCCC1CCn1cccn1` (centres undefined): 3.711%; for `Cc1noc(NCc2ccc(F)cc2)n1`: 5.861%. With `O=C(NCc1cn2c(n1)CN(Cc1cccnc1)CC2)C1CCC1.O=C(O)C(F)(F)F.O=C(O)C(F)(F)F`, the “Percent Effect” value is on record as -2.2%. As for `COC(=O)[C@@H](Nc1nc(C2CCCC2)nc2c1cnn2C)[C@@H](C)O`, the “Percent Effect” value was -8.342%. With `CCCN1CCCn2c(nc(CNC(=O)c3ccsc3)cc2=O)C1.O=C(O)C(F)(F)F`, the “Percent Effect” value is recorded as -11.31%. As for `O=C(NCCc1ccn(-c2ccc(F)cc2)n1)C1CCCOC1` (centres undefined), the “Percent Effect” value is -15.61%. Regarding `CCN(CC)C(=O)[C@@H]1C[C@H](n2cc(-c3ccccn3)nn2)CN1`, the “Percent Effect” value is given as -5.115%. Take `CC(C)CNC[C@H]1COCc2nc3cccnc3n21`: the “Percent Effect” value was -3.474%. As for `Cc1nc(NC(=O)OC(C)(C)C)sc1C(N)=O`, the “Percent Effect” value is 1.161%. Turning to `COc1cc(NC(=O)NCc2ccccn2)cc(OC)c1`, the “Percent Effect” value is given as 6.3%. As for `NC(=O)C1CCN(C(=O)CCn2ccc3cc(Br)ccc32)CC1`, the “Percent Effect” value is on record as 25.85%. Take `NCC1CCN(c2nc(C3CCCC3)nc3c2CCNCC3)C1` (centres undefined): the “Percent Effect” value is given as 9.164%. `CC(C)N1CC(C(=O)NC(C)(C)CNC(=O)OC(C)(C)C)CC1=O` (centres undefined): the “Percent Effect” value was 16.31%. For the compound `CC(C)OCCOCc1cccc(NC(=O)NCc2ccncc2)c1`, the “Percent Effect” value was determined as 3.047%. Regarding `Cc1cc(Br)cnc1N(C)CC1CCOC1` (centres undefined), the “Percent Effect” value was 110.5%. Turning to `O=C(NCC1CCS(=O)(=O)C1)Nc1ccccn1` (centres undefined), the “Percent Effect” value was 11.69%. The same measure for `CNC(=O)c1cnc2n1CCN(Cc1cccnc1OC)C2`: -12.45%; for `CC(C)Nc1cc(N2CCC(n3cc(C4CCCC4)nn3)CC2)ncn1`: 92.63%. In the case of `O=C(O)C(F)(F)F.O=C(c1ccncc1)N1CCc2ncnc(C3CC3)c2CC1`, the “Percent Effect” value is -7.83%. For the compound `CC(C)(C)c1cnc(CN2CCC(NC(=O)NC3CCCCC3)CC2)o1`, the “Percent Effect” value was -3.337%. As to `CCc1nc(N)nc(NCCC(=O)N2CCCC2)c1C`, the “Percent Effect” value is recorded as 9.291%. For `CN(C)c1nc(N)nc(CN2CCCC2c2ccsc2)n1` (centres undefined), the “Percent Effect” value is on record as 99.77%. Regarding `O=C1CCOCCN1Cc1ccc(C(F)(F)F)c(F)c1`, the “Percent Effect” value is -2.892%. As to `CC(C)Cc1cc(NC(=O)c2ccc3[nH]nnc3c2)n(C)n1`, the “Percent Effect” value is -17.03%. As for `O=S1(=O)C[C@@H]2[C@H](C1)N(Cc1cc(Cl)cc(Cl)c1)CCN2CCO`, the “Percent Effect” value is reported as 13.48%.

Take `COCCNC(=O)CCC1CCN(Cc2cccc(SC)c2)CC1`: the “Percent Effect” value came out at 4.456%. `O=C(NCc1ccccc1CN1CCC(O)CC1)Nc1ccccc1`: the “Percent Effect” value amounted to 6.714%. Turning to `CCNC(=O)NC(=O)CNC1(c2noc(C)n2)CCCC1`, the “Percent Effect” value turned out to be 91.61%. The figure for `NC(=O)CCSCc1ccc(Br)c(F)c1` is -4.384%. As for `CCN(CC)S(=O)(=O)c1ccc(C(F)(F)F)cc1C#N`, the “Percent Effect” value is on record as -8.635%.

For the compound `CC(C)N1CCn2c(COCC3CCOCC3)cnc2C1C.O=C(O)C(F)(F)F` (centres undefined), the “Percent Effect” value is given as 6.159%. Regarding `Cc1nc(CN2CCCN(CC(=O)N(C)CCC#N)CC2)no1`, the “Percent Effect” value is 3.648%.

With `O=C(Nc1ccnc2ccnn12)c1ccc(N2CCC(O)CC2)cc1`, the “Percent Effect” value is recorded as 5.741%. On to `O=C(C1CN(Cc2ccoc2)CC12CCOCC2)N1CCCC1` (centres undefined), for which the “Percent Effect” value is reported as -22.56%.

For the compound `Cc1cc(C)n(CC(C)NC(=O)C2(c3ccc(F)cc3)CC2)n1` (centres undefined), the “Percent Effect” value is -1.516%. `Cc1cc(C)n(C2CCN(S(=O)(=O)N3CCC(C)CC3)CC2)n1`: the “Percent Effect” value is on record as 84.26%. Regarding `COC(=O)c1cccc2nc([C@H]3CCN(Cc4ccccc4C)C3)oc12`, the “Percent Effect” value came to 0.4423%. Turning to `Cc1ncccc1NC(=O)[C@@H]1CCO[C@@H]2CCN(c3ccncn3)C[C@H]21`, the “Percent Effect” value was found to be 113.9%. Consider `CN1CC2(CCN(C(=O)Cn3ncc4ccccc4c3=O)CC2)OC1=O`, for which the “Percent Effect” value turned out to be 95.4%. Take `O=C(O)C(F)(F)F.c1ccc(N2CCOC3(CCCN(c4ncccn4)C3)C2)nc1` (centres undefined): the “Percent Effect” value worked out at 84.77%. Regarding `Cc1cc(C)c(CNC(=O)N2CCCC2c2cccc(F)c2)c(=O)[nH]1` (centres undefined), the “Percent Effect” value is 115.9%. As for `CN1CCC(Cc2cc(Nc3ncccn3)ncn2)CC1`, the “Percent Effect” value is reported as -2.002%. Turning to `Cn1nnc2cc(C(=O)N3CCCC3Cc3ccccc3)ccc21` (centres undefined), the “Percent Effect” value is -4.659%. The figure for `COc1cccc(OC2CN(C(=O)Cn3nc4ccccc4n3)C2)c1` is -0.01054%. In the case of `CN1C[C@@H](C(=O)N(C)C)[C@@]2(CCc3ccccc3C(=O)N2)C1.Cl`, the “Percent Effect” value worked out at 136.2%. Consider `COc1ccc2c(c1)C(=O)N(C)C1(CCN(CC=C(C)C)CC1)N2`, for which the “Percent Effect” value is reported as -3.399%. As for `Cc1ccc(CS(=O)(=O)N2CC[C@H]3[C@H]2CCN3C)cc1`, the “Percent Effect” value was 6.881%. As for `Cc1ccnc(OC[C@]23COC[C@H]2CN(C(=O)c2cnccn2)C3)n1`, the “Percent Effect” value was 95.8%. For `O=C(c1ccc(-n2cnnc2)cc1Cl)N1CCCC2(CCNC2)C1` (centres undefined), the “Percent Effect” value is -4.992%.

Turning to `CCOc1ncccc1CNC(=O)Nc1ccccc1`, the “Percent Effect” value worked out at 95.65%.

In the case of `CCS(=O)(=O)N1CC[C@H]2[C@H]1CC(=O)N2Cc1csc(C)n1`, the “Percent Effect” value is reported as 96.63%. As for `O=C(O)C(F)(F)F.O=C(c1ccnnc1)N1C[C@H](Oc2ccccn2)[C@H]2OCCC[C@H]21`, the “Percent Effect” value was 96.83%. As to `Cc1cc(S(=O)(=O)N2CCC(S(C)(=O)=O)C2)ccc1F` (centres undefined), the “Percent Effect” value was 74.96%.

In the case of `O=C(CC1CCCO1)NCCCC(=O)Nc1ccc(Cl)cc1` (centres undefined), the “Percent Effect” value is 117.3%. Consider `O=C(Nc1cccnc1)C1Cc2nc(-c3ccsc3)sc2N1CC1CC1.O=C(O)C(F)(F)F` (centres undefined), for which the “Percent Effect” value amounted to 52.78%.

For `CC(C)CC(=O)N1CC[C@@H]2CN(Cc3cccnc3)S(=O)(=O)[C@@H]2CC1`, the “Percent Effect” value was found to be 111.2%. Turning to `COCCCN1C(=O)CC[C@H]2CN(c3ccc(C(N)=O)cn3)CC[C@H]21`, the “Percent Effect” value is listed as -7.977%. Take `CN(Cc1nncn1C)C(=O)c1cc(COc2ccccc2F)[nH]n1`: the “Percent Effect” value is recorded as -12.02%. The figure for `CC(=O)Nc1c(C)cnn1Cc1cc(F)ccc1F` is -3.865%; for `CCN(C(=O)c1cccc2c1OCO2)c1ccc(Br)cn1` it is -0.9868%. The figure for `Fc1cnc(N2CCC3(COCc4cnc(NCC5CC5)nc43)C2)nc1` (centres undefined) is 3.153%. On to `CCOc1cccc(COC(=O)c2cscn2)n1`, for which the “Percent Effect” value is -4.907%. The same measure for `O=C(Cc1ccc(F)cc1)NCCNc1cc(N2CCCC2)cnn1`: 105.1%; for `Cc1ccc(F)cc1-n1c(CN(C)S(C)(=O)=O)n[nH]c1=O`: 117.3%; for `CC(C)c1noc(CCC(=O)Nc2cc(F)ccc2F)n1`: 6.757%. Consider `CNC(=O)[C@@H]1CN(C(=O)COC)C[C@H]1c1ccnc(N2CCCC2)n1`, for which the “Percent Effect” value was determined as 103.6%. Regarding `O=C(O)c1ccnc(-c2ccnc(N3CCCCCC3)n2)c1`, the “Percent Effect” value is on record as -0.3436%. `Cc1ccccc1OCC(=O)N1CCOC2(CNCCOC2)C1` (centres undefined): the “Percent Effect” value was -22.9%. `O=C(Nc1nncs1)N(Cc1cccc(F)c1)C1CC1`: the “Percent Effect” value was -1.833%.
